# Laboratory results published in publication PMC5540273 (PLoS ONE, 2017).
# System: ROCK1
# Conditions: concentration: 1 μM,replicates: in singlicate; n = 1
# 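Further: KINOMEscan kinase panel screen.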
row,SMILES,%Inh [%]
1,Cn1ccc2ncnc(Oc3ccc(NC(=O)Nc4ccnc(C(F)(F)F)c4)c(Cl)c3)c21,17
2,Cc1ccc(CC(=O)N2CCc3cc(-c4cn(C)c5ncnc(N)c45)ccc32)cc1 [GSK2634758],0
3,CS(=O)(=O)c1cccc(CNc2nc(Nc3ccc4c(c3)[C@@H]3C[C@@H]4CNC3=O)ncc2C(F)(F)F)c1,0
4,CNC(=O)c1ccccc1Nc1nc(Nc2cccc(CS(C)(=O)=O)c2)ncc1C.O=CO [GSK1520489],89
5,Cn1ccc2ncnc(Oc3ccc(NC(=O)Nc4cccc(C(F)(F)F)c4)c(Cl)c3)c21,0
6,CN1CCN(CCNc2nc3cc(Oc4ccc(NC(=O)Nc5cc(C(F)(F)F)ccc5F)cc4)ccc3[nH]2)CC1.Cl.Cl [GW768504],48
7,O=C(NCC1CC1)c1ccc(-c2cc(C(=O)NC3CC3)ccc2F)cc1 [GW810445],58
8,N#Cc1cccc(C(=O)NC2CCN(c3ccnc(Nc4ccc(F)cc4)n3)C2)c1 (stereo not drawn) [GSK1379708],0
9,FC(F)(F)c1cc(Br)cc(Nc2nccc(-c3cnn4ncccc34)n2)c1 [GW810578],36
10,Cc1ccn2nc(-c3ccc(F)cc3)c(-c3ccncc3)c2c1.Cl [GW457859],12
11,C[C@@H](Oc1cc(-n2cnc3cc(-c4cnn(C)c4)ccc32)sc1C(N)=O)c1ccccc1Cl [GSK580432],14
12,Cn1ccc2ncnc(Oc3ccc(NC(=O)Nc4cncc(C(F)(F)F)c4)c(Cl)c3)c21,0
